Bioassay records from PubChem BioAssay.
Shown are actives, neighbours in structure and some others; about 3.6% of the full set was active somewhere.
Pf apPOL inh: Pf-apPOL inhibitors, biochemical, fluorescence. Plasmodium falciparum apicoplast DNA polymerase (apPOL). Recombinant Pf-apPOL, molecular beacon fluorescence, 1.5 h. inhibition, % at 10 µM. 210,000 compounds, 0.25% hits
mHTT-CaM PPI inh: mutant huntingtin-calmodulin interaction inhibitors – biochemical, AlphaScreen, primary screen | AlphaScreen His-mHTT/GST-CaM binding, luminescence | inhibition, % at 15 µM | 190,000 compounds, 3.6% hits | AID 1671202, 2021;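 also: 0% = both proteins with DMSO and 100% = one protein alone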
Starred values were filed as active, the others as inactive. Rule as the data show it: active = inhibition above about 50%; inactive = the rest.

How did Cc1cccc(Oc2cc(NC(=O)Cn3cnc([N+](=O)[O-])n3)cc([N+](=O)[O-])c2)c1 do in these assays?
Pf apPOL inh: 4; mHTT-CaM PPI inh: 57*

How did COc1ccc(OC)c(NC(=O)c2ccc(SC)s2)c1 do in these assays?
Pf apPOL inh: -3

Results for OC[C@@H]1[C@@H](c2ccccc2)C(c2cccc(Cl)c2)=NN1c1ccccc1 ?
Pf apPOL inh: -6; mHTT-CaM PPI inh: 59*

Results for CC(C)CC1C(=O)N(Cc2cn(CCC3OCCO3)nn2)CCS(=O)(=O)N1Cc1ccc(-c2ccc(F)cc2)cc1 (configuration not stated) ?
Pf apPOL inh: -7; mHTT-CaM PPI inh: 68*

How did CCn1cc(CN2CCC(C(=O)NCc3cccc(OC)c3)CC2)c2ccccc21 do in these assays?
Pf apPOL inh: -4; mHTT-CaM PPI inh: 12

What do the screens show for `Cc1cccc(C)c1NS(=O)(=O)Cc1ccccc1`?
Pf apPOL inh: 0; mHTT-CaM PPI inh: -3

What do the screens show for `Nc1nc[nH]c(=O)c1[N+](=O)[O-]`?
Pf apPOL inh: -3; mHTT-CaM PPI inh: -6

What do the screens show for `N=C1NC(=O)/C(=C/c2ccc(-c3ccc(Cl)c(Cl)c3)o2)S1`?
Pf apPOL inh: -2; mHTT-CaM PPI inh: 43

How did Cc1ccccc1-n1c(=O)n(CC(C)C)c(=O)c2c1ncn2Cc1ccc(F)cc1 do in these assays?
Pf apPOL inh: -7; mHTT-CaM PPI inh: 75*

Results for COc1ccc(C=C2Oc3c(ccc4c3CN(Cc3ccco3)CO4)C2=O)c(OC)c1OC ?
Pf apPOL inh: -24; mHTT-CaM PPI inh: 66*

How did COc1ccccc1NCC(O)Cn1c(C)c(C)c2ccccc21 (configuration not stated) do in these assays?
Pf apPOL inh: -2; mHTT-CaM PPI inh: 59*

How did CCC1=NN(C(=O)c2cccc(C)c2O)C(O)(c2ccc(Br)cc2)C1 (configuration not stated) do in these assays?
Pf apPOL inh: -4; mHTT-CaM PPI inh: 87*

What do the screens show for `Oc1oc(-c2ccc(Cl)cc2)nc1C=Nc1ccc(Br)cn1`?
Pf apPOL inh: -4; mHTT-CaM PPI inh: -3

How did COc1ccc(C2Nc3ccccc3C(=O)N2Cc2ccco2)cc1COc1ccc(Cl)cc1 (configuration not stated) do in these assays?
Pf apPOL inh: 8; mHTT-CaM PPI inh: 55*

Results for CCc1ccc(NC(=O)c2cc3c(CO)cnc(C)c3oc2=Nc2ccc(OC)cc2OC)cc1 ?
Pf apPOL inh: 57*; mHTT-CaM PPI inh: 4

What do the screens show for `O=c1c(S(=O)(=O)N2CCCC2)cccn1Cc1cccc(Cl)c1`?
Pf apPOL inh: -7; mHTT-CaM PPI inh: -2

What do the screens show for `CCOc1nnc(-c2ccc(C)cc2)c2ccccc12`?
Pf apPOL inh: 3; mHTT-CaM PPI inh: -11

Results for Cc1c(C(=O)NCc2ccc(F)cc2)oc2ccc(S(=O)(=O)N3CCCCCC3)cc12 ?
Pf apPOL inh: 52*; mHTT-CaM PPI inh: -2

How did CCc1ccccc1NC(=O)Cn1ccc2c(=O)[nH]ccc21 do in these assays?
Pf apPOL inh: 30; mHTT-CaM PPI inh: 23

How did CN(CC#N)C(=O)c1cc2sc(Cl)cc2n1C do in these assays?
Pf apPOL inh: -5; mHTT-CaM PPI inh: -1

How did COc1cccc(C2CC(=O)Nc3cc(C)c(C)cc32)c1OC (configuration not stated) do in these assays?
Pf apPOL inh: -17; mHTT-CaM PPI inh: 100*

What do the screens show for `O=C(CCN1C(=O)C2C3CCC(C3)C2C1=O)Nc1ccc(Br)c(Cl)c1` (configuration not stated)?
Pf apPOL inh: -1; mHTT-CaM PPI inh: -1

Results for Cc1ccc(C2CC(=O)Oc3cc(C)c(Br)c(C)c32)cc1 (configuration not stated) ?
Pf apPOL inh: -4; mHTT-CaM PPI inh: -26

Results for COc1ccc(NCC(O)Cn2c(C)c(C)c3ccccc32)c(OC)c1 (configuration not stated) ?
Pf apPOL inh: -1; mHTT-CaM PPI inh: 74*

What do the screens show for `O=CN1N=C(c2ccccc2)CC1c1ccccc1` (configuration not stated)?
Pf apPOL inh: -3; mHTT-CaM PPI inh: -6

How did Cc1ccccc1C1C(C#N)=C(N)OC2=C1C(=O)CCC2 (configuration not stated) do in these assays?
Pf apPOL inh: -1; mHTT-CaM PPI inh: -8

How did COc1ccccc1CNC(=O)C1CCCN(S(=O)(=O)N2CCCCCC2)C1 (configuration not stated) do in these assays?
Pf apPOL inh: -10; mHTT-CaM PPI inh: -8
